Assay results from PubChem BioAssay (NCI).
Compounds without any hit were thinned out: in the full panel of roughly 79,000, 15% have a hit. The source made the active and inactive calls. Cut-off read from the data, not from the text of the source: active = growth inhibition above about 70%; inactive = the rest.

Experiments:
[1] = NCI Yeast Anticancer Drug Screen. Data for the mlh1 strain (AID 171);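 note: 0% = growth of vehicle-treated control cultures of the same strain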; conditions: S. cerevisiae mlh1 strain growth inhibition, stronger effect = higher value
How it was run: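 Inhibition values reflect reduced yeast growth in the presence of compound, referenced to vehicle controls, using a strain chosen for its alteration in DNA repair or cell cycle control.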

[2] = NCI Yeast Anticancer Drug Screen. Data for the sgs1 strain (AID 173);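 note: 0% = growth of vehicle-only control cultures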; conditions: S. cerevisiae sgs1 mutant, stronger effect = higher value
How it was run: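 Vehicle-treated cultures served as reference for growth inhibition of a yeast strain altered in DNA damage repair or cell cycle control after compound exposure.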

[3] = NCI Yeast Anticancer Drug Screen. Data for the mlh1 rad18 strain (AID 175); conditions: S. cerevisiae mlh1 rad18 strain growth inhibition, stronger effect = higher value
How it was run: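 Inhibition values reflect reduced growth of mutant yeast versus vehicle-treated controls following compound exposure; the mutations affect DNA damage repair.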

[4] = NCI Yeast Anticancer Drug Screen. Data for the rad18 strain (AID 177); conditions: S. cerevisiae rad18 mutant growth inhibition, stronger effect = higher value
How it was run: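 Steps: expose repair-mutant yeast to compound; measure growth; express as inhibition relative to vehicle control.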

[5] = NCI Yeast Anticancer Drug Screen. Data for the wt1 strain (AID 149);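 note: 0% = growth of vehicle-treated wt1 cultures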; conditions: S. cerevisiae wt1 strain (SPY 50644) growth inhibition, stronger effect = higher value
How it was run: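 Measured: growth of wt1 yeast under compound versus vehicle treatment, reported as inhibition.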

[6] = NCI Yeast Anticancer Drug Screen. Data for the rad50EPP+ strain (AID 151);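 note: 0% = growth of vehicle-treated control cultures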; conditions: S. cerevisiae rad50 mutant strain, stronger effect = higher value
How it was run: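 Genetically defined yeast (rad50EPP+, DNA damage repair alteration) is grown with compound, and inhibition of growth is expressed relative to vehicle-treated controls.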

[7] = NCI Yeast Anticancer Drug Screen. Data for the rad50 strain (AID 155);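 note: 0% = growth of vehicle-only cultures of the same strain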; conditions: S. cerevisiae rad50 strain growth inhibition, stronger effect = higher value
How it was run: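 Growth of the mutant yeast was measured after compound exposure and referenced to vehicle-treated cultures.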

[8] = NCI Yeast Anticancer Drug Screen. Data for the mec2-1 strain (AID 157); conditions: S. cerevisiae mec2-1 strain, stronger effect = higher value
How it was run: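 Each compound was tested on mec2-1 yeast, a strain altered in DNA damage repair or cell cycle control. Growth inhibition is reported relative to vehicle.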

[9] = NCI Yeast Anticancer Drug Screen. Data for the sgs1 mgt1 strain (AID 161);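 note: 0% = growth of cultures given vehicle only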; conditions: S. cerevisiae sgs1 mgt1 strain, stronger effect = higher value
How it was run: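 Genetically altered yeast, compound exposure, growth inhibition relative to vehicle.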

[10] = NCI Yeast Anticancer Drug Screen. Data for the CLN2oe strain (AID 163);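 note: 0% = growth of vehicle-only control cultures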; conditions: S. cerevisiae CLN2oe strain, stronger effect = higher value
How it was run: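 First, the altered yeast strain was treated with each compound; second, its growth was measured; finally, inhibition was derived by comparison with vehicle controls.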

[11] = NCI Yeast Anticancer Drug Screen. Data for the cln2 rad14 strain (AID 165);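 note: 0% = growth equal to vehicle treated cultures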; conditions: S. cerevisiae cln2 rad14 strain, stronger effect = higher value
How it was run: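 Test compounds were added to cln2 rad14 yeast cultures; inhibition of growth was then determined by comparison with vehicle treatment.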

[12] = NCI Yeast Anticancer Drug Screen. Data for the bub3 strain (AID 167); conditions: S. cerevisiae bub3 mutant strain, stronger effect = higher value
How it was run: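 Whole-cell yeast assay. The mutant strain was incubated with compounds, and growth inhibition was determined by comparison with vehicle-treated cells.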

[13] = NCI Yeast Anticancer Drug Screen. Data for the wt2 strain (AID 169);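 note: 0% = growth of vehicle-treated yeast cultures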; conditions: S. cerevisiae wt2 strain growth inhibition, stronger effect = higher value
How it was run: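 The panel's yeast strains carry defined changes in DNA repair or cell cycle genes. Each strain is grown with compound, and growth loss is scored relative to vehicle.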

[14] = at 5.0 µM (retest, dose inferred, filed as 0.5)
[15] = at 50.0 µM (retest, dose inferred, filed as 5.0)

Measured: growth inhibition

CC(C)(C)c1nc2c(o1)C(=O)c1ccccc1C2=O
active: [1]; at 33.0 µM 81% | [1]; at 100.0 µM 96% | [2]; at 33.0 µM 88% | [2]; at 100.0 µM 95% | [3]; [15] 86% | [3]; at 50.0 µM 91.5% | [4]; at 33.0 µM 77% | [4]; at 100.0 µM 95%
inactive: [1]; at 1.2 µM -6% | [1]; at 3.7 µM -3% | [1]; at 11.0 µM 25% | [2]; at 1.2 µM 7% | [2]; at 3.7 µM -10% | [2]; at 11.0 µM 36% | [3]; [14] 21% | [4]; at 1.2 µM -25% | [4]; at 3.7 µM -14% | [4]; at 11.0 µM 4%

Cc1ccc(S(=O)(=O)Oc2cc(Cl)c(Cl)cc2Cl)cc1
inactive: [5]; at 1.2 µM -2% | [5]; at 3.7 µM -4% | [5]; at 11.0 µM -7% | [5]; at 33.0 µM -9% | [5]; at 100.0 µM -12% | [6]; at 1.2 µM -1% | [6]; at 3.7 µM 9% | [6]; at 11.0 µM 27% | [6]; at 33.0 µM 28% | [6]; at 100.0 µM 66% | [7]; at 1.2 µM -2% | [7]; at 3.7 µM 6% | [7]; [14] 9% | [7]; at 11.0 µM 11% | [7]; at 33.0 µM 3% | [7]; [15] 7% | [7]; at 50.0 µM -6.5% | [7]; at 100.0 µM 17% | [8]; at 1.2 µM -1% | [8]; at 3.7 µM -1% | [8]; [14] -29% | [8]; at 11.0 µM -5% | [8]; at 33.0 µM -9% | [8]; [15] -17% | [8]; at 50.0 µM -21.8% | [8]; at 100.0 µM -6% | [9]; [14] 23% | [9]; [15] 25% | [9]; at 50.0 µM 7.65% | [10]; at 1.2 µM -2% | [10]; at 3.7 µM -6% | [10]; at 11.0 µM -10% | [10]; at 33.0 µM -18% | [10]; at 100.0 µM -18% | [11]; [14] 4% | [11]; [15] 3% | [11]; at 50.0 µM -9.8% | [12]; at 1.2 µM 1% | [12]; at 3.7 µM 3% | [12]; [14] 4% | [12]; at 11.0 µM 3% | [12]; at 33.0 µM -2% | [12]; [15] 40% | [12]; at 50.0 µM 10.2% | [12]; at 100.0 µM -4% | [13]; at 1.2 µM 1% | [13]; at 3.7 µM -9% | [13]; at 11.0 µM -14% | [13]; at 33.0 µM -9% | [13]; at 100.0 µM -8% | [2]; at 1.2 µM -19% | [2]; at 3.7 µM -14% | [2]; at 11.0 µM -18% | [2]; at 33.0 µM 0% | [2]; at 100.0 µM 12% | [3]; [14] 18% | [3]; [15] 53% | [3]; at 50.0 µM 2.3% | [4]; at 1.2 µM -5% | [4]; at 3.7 µM -2% | [4]; at 11.0 µM 1% | [4]; at 33.0 µM -3% | [4]; at 100.0 µM 11%
